This is a sample that favours compounds with a hit; in the whole collection about 13% have one here.
Pf growth 48h: Primary qHTS for delayed death inhibitors of the malarial parasite plastid, 48 hour incubation; P. falciparum luciferase growth in erythrocytes, 48 h; Potency, µM (doses to about 28.7 µM), inactives show at the highest dose activity change, negative = inhibition, hits mostly inhibitors; 310,000 tested, 5.9% active; AID 504832, 2011; note: potency is the fitted concentration of half-maximal effect
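Read-out is firefly luciferase luminescence from an integrated reporter in P. falciparum, so falling signal marks reduced parasite growth. Infected erythrocytes were at 2% hematocrit and 0.1% parasitemia (final) in Albumax-supplemented RPMI 1640.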
HCV inhibitor: qHTS Assay for Inhibitors of Hepatitis C Virus (HCV); Huh7.5.1 HCVcc-Cre infection, luciferase reporter, 44 h; Potency, µM (top dose mostly 41.8 µM), for inactives: at the highest dose activity change, negative = inhibition, actives largely listed as inhibitors; 340,000 tested, 3.4% active; note: potency is the fitted concentration of half-maximal effect
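Infectious HCV cell culture screen: compound-treated cells (1,000/well, pre-plated 4 h) are infected with HCVcc-Cre at roughly 0.5 moi and grown 44 h. Infection is quantified by luciferase signal after 15 min substrate incubation at room temperature.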
Pf growth 96h: Primary qHTS for delayed death inhibitors of the malarial parasite plastid, 96 hour incubation; P. falciparum luciferase reporter growth, 96 h; 320,000 tested, 6.9% active; Potency, µM (top dose mostly 28.7 µM), inactives show at the highest dose activity change, negative = inhibition, hits mostly inhibitors; note: potency is the fitted concentration of half-maximal effect
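Erythrocytes infected with luciferase-expressing P. falciparum were dispensed at 2% hematocrit and 0.05% parasitemia (final), then incubated with compounds 96 hours at 37 C in 5% CO2. Luminescence after detection reagent addition reported growth.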
HCMV inh: qHTS Assay for inhibitors of the human cytomegalovirus (HCMV); 410,000 tested, 4.5% active; activity change, negative = inhibition, % at 57.5 µM; HFF cells, HCMV-luciferase reporter, 72 h; stronger effect = lower value; in the data active = activity change below about -60%; inconclusive = no clear call, values can overlap the other calls; inactive = above about -39%
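Human foreskin fibroblasts infected with luciferase-reporter HCMV at MOI 1 PFU/cell, compounds at two doses. Luciferase measured 72 h post infection; normalized to buffer-only basal and Salinomycin (10uM) controls.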
Numbers without * were called inactive; u = inconclusive; x = no result shown; + = active, no number; ! = not active in a repeat; [ ] = another dose, or the depositor's remark. Unless noted, calls come from the whole dose curve; as a rule, active = well fitted inhibition curve with a large enough effect; inconclusive = small, poorly fitted or top-dose-only effect, or another doubt; inactive = no such curve, though single readings can be large or run the other way. % is set by controls: 0 for no effect and ±100 for the full control effect.

SMILES	Pf growth 48h	HCV inhibitor	Pf growth 96h	HCMV inh
CC(=O)c1ccc(N(CC(=O)NCCc2ccccc2)C(=O)c2csnn2)cc1	u	1%	9.3µM*	4
CC1CC(C)CN(C(=O)c2cccc(S(=O)(=O)N(C)c3ccccc3)c2)C1 (configuration not stated)	-2%	32µM*	-22%	u
CCOc1ccc(C(=O)Nc2ccccc2NC(C)=O)cc1OCC	3%	-15%	16%	-25
Oc1ccc2c(c1)c1ccccc1c1ncccc21	x	11µM*	x	13
CCSc1nnc(NC(=O)c2cc(=O)c3cc(C)ccc3o2)s1	x	x	x	21
Oc1ccc(N=Nc2n[nH]c(-c3ccc(Br)cc3)n2)cc1	7%	12%	68%	-88*
Cc1cc(C)cc(NC(=O)c2sc3nc[nH]c(=O)c3c2C)c1	x	x	x	14
CCCCc1c(-c2cccc(Cl)c2)ncn1CCc1ccccc1OC	x	x	x	-80*
COc1ccc(NC(=O)CNC(=O)Cc2cccc3ccccc23)cc1	x	5%	x	16
Cc1nc(SCC(=O)Nc2sccc2C(N)=O)c2c(C)c(C)sc2n1	x	x	x	13
Cc1cccc(C)c1NC(=O)Cn1nnc(C(=O)Nc2ccc(F)cc2F)c1N	39%	-11%	36%	-65*
c1coc(-c2ccnc3nc(-n4cccc4)nn23)c1	10µM*	u	u	-10
CCN1C(=O)c2cccc3c(S(=O)(=O)N(C(=O)c4cccnc4)c4ccc(OC)cc4)ccc1c23	u	u	u	78
CCN(CC)c1cc2c(cc1F)c(=O)c(S(=O)(=O)c1ccc(C)cc1)cn2Cc1ccc(F)cc1	x	x	x	3
COc1cc(O)ccc1C1CC(=O)Nc2c1c(=O)nc(SCc1ccccc1C)n2C (configuration not stated)	x	x	x	-12
COc1ccc(Br)cc1CN(C)CC(=O)NCCc1ccc(S(N)(=O)=O)cc1	-20%	u	-10%	u
Cc1ccc(-c2nnc(Nc3ccc(CC(N)=O)cc3)c3ccccc23)cc1S(N)(=O)=O	0%[0.00184 µM]	12%	39%	-5
Cc1ccc(-n2c(=O)c3c(c4cc(C)ccc4n3C)n(CC(=O)Nc3cc(C)cc(C)c3)c2=O)cc1	x	x	x	9
CC1(c2nnc(-c3cccc(Cl)c3)o2)CC(c2cccc([N+](=O)[O-])c2)=NO1 (configuration not stated)	15%	7.9µM*	40%	-11
OC1CCN(c2c3c(nc4cc(-c5cccc(F)c5)nn24)CCCC3)CC1	9.3µM*	u	19%	40
Brc1ccc(CSc2nnc(-c3cccnc3)o2)cc1	48%	0%	-11%	-68*
CC1CCN(S(=O)(=O)c2cc(C(=O)N3CCN(c4ncccn4)CC3)ccc2Br)CC1	u	u	7.4µM*	-64*
COC(=O)CNC(=O)Nc1cc(C(=O)NCc2ccc(C)cc2)ccc1N1CCCC1	x	x	x	10
CCN(CC)C(=O)CSc1ncnc2c(-c3ccc(OC)cc3)nsc12	22%	x	53%	x
Cc1ccc(-n2ncc3c2CC(C)(C)CC3NC(=O)CCn2cncn2)cc1 (configuration not stated)	-6%	11%	10µM*	1
SMILES	Pf growth 48h	HCV inhibitor	Pf growth 96h	HCMV inh
Cc1nn(C(C)C(=O)O)c(=O)c2ccccc12 (configuration not stated)	29%	5%	9.3µM*	-40
Cc1ccc(CS(=O)(=O)c2ncc(Cl)c(C(=O)Nc3nc4ccc(F)cc4s3)n2)cc1	x	x	x	-93*
CCSc1ccc([C@@H]2[C@@H]3C(=O)N(CC)C(=O)[C@@H]3[C@]3(C(=O)OC)CCCCN23)cc1OC	13µM*	u	u	-4
COc1ccccc1N1CCN(CC(=O)c2ccc3ccn(C(C)=O)c3c2)CC1	x	-9%	171%	x
CN(C)C(=O)c1ccc(SC(=S)NCc2ccccc2)cc1	x	x	x	-26
O=C(COC(=O)/C=C/c1ccc(Cl)cc1Cl)Nc1ccc2c(c1)OCCO2	28%	18%	2.9µM*	-32
CCOC(=O)c1sc2nc(C)nc(N3CCCCC3C)c2c1C (configuration not stated)	u	-29%	-18%	-73*
Cc1ccc(NC(=O)c2cc(CN3CCOCC3)on2)cc1Cl	x	x	x	18
CC(C)CC(=O)Nc1nnc(SCc2cc(=O)n3ccccc3n2)s1	x	x	x	-24
CCOC(=O)N1c2ccccc2Sc2ccccc21	u	u	1%	-34
O=C(N/N=C/c1ccc[nH]1)c1ccc(COc2cccc3cccnc23)cc1	10µM*	0.79µM*	u	-97*
COC(=O)c1c(-c2cccs2)csc1NC(=O)COc1ccc(C(C)C)cc1	x	x	x	-34
COCCN1C(=O)CCC1(C)C(=O)Nc1ccc2ccccc2c1 (configuration not stated)	x	x	x	14
CC(C)c1nc2sc3c(c2c(=O)o1)CCCC3	25%	11%	5%	28
CCOc1cc(C(=O)Nc2cccc(-c3nc4ccccc4o3)c2)cc(OCC)c1OCC	x	x	x	4
O=C(c1cccc(S(=O)(=O)N2CCOCC2)c1)N1CCN(c2ncccn2)CC1	x	x	x	33
S=C(NNc1ccc2ccccc2c1)NC1CCCCC1	-1%	-13%	-4%	-60*
CCOc1ccc2nc(SCC(=O)N(CC(C)C)c3c(N)n(Cc4ccccc4)c(=O)[nH]c3=O)[nH]c2c1	u	u	12µM*	-21
O=C(Nc1ccc(Cl)cc1)Nc1cccc(C(=O)O)c1	-13%	19%	3.7µM*	16
CCc1c(C)nc2ncnn2c1N1CCCC(C(=O)Nc2cc(F)ccc2C)C1 (configuration not stated)	x	-30%	u	-35
CCOC(=O)c1ccc(NC2c3ccccc3C(=O)N2c2ccccn2)cc1 (configuration not stated)	x	8%	10µM*	13
O=C(NCc1ccccc1)C1CCN(S(=O)(=O)c2ccc(N3CCCC3=O)cc2)CC1	u	u	15µM*	-14
COc1ccc(S(=O)(=O)n2nc(C)c(S(=O)(=O)N3CCC(C)CC3)c2C)cc1OC	x	x	x	6
COc1ccc(C(=O)N2CCCC2=O)cc1	19%	11%[8.37 µM]	13µM*!	u
Cc1ccccc1C(=O)Nc1ccc2c(c1)CCCN2C(=O)c1cccs1	-22%	u	u	+
SMILES	Pf growth 48h	HCV inhibitor	Pf growth 96h	HCMV inh
CCc1cccc(NC(=O)COC(=O)c2c(-c3ccccc3)noc2C)c1	x	x	x	18
NC(=O)C1CCN(C(=O)c2ccccc2NC(=O)c2nsc3ccccc23)CC1	x	x	x	0
COc1cc(OC)c(OC)cc1/C=C1/Cc2ccccc2C1=O	4%	u	u	-10
Cc1ccc(-c2nc3c4ccccc4[nH]c(=O)n3n2)cc1	x	x	x	78
CCOC(=O)c1ccccc1NC(=O)c1sc2ncn(Cc3cccc(F)c3)c(=O)c2c1C	x	x	x	22
Cc1cc(C)c(S(=O)(=O)NCc2cccnc2)cc1C	u	-4%	12µM*	-7

Assay outcomes (PubChem BioAssay)
